# Screening results: PubChem, National Center for Advancing Translational Sciences (NCATS)
# GPT2 inh: inhibitors of human GPT2 alanine aminotransferase; AID 1671188; 100,000 tested, 0.25% active; Recombinant GPT2, coupled pyruvate oxidase/HRP Amplex Red fluorescence; Q8TD30; Potency, µM (series often up to 57.7 µM), without a hit: at the top dose activity change, negative = inhibition, most hits filed as inhibitors; active means well fitted inhibition curve with a large enough effect; inconclusive means small, poorly fitted or top-dose-only effect; further: on the % scale 0 is the no-effect control and ±100 the full control effect; nearly all actives have a fitted effect of over 60% in size
#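 GPT2 10ng/uL, a-KG 250uM, L-Ala 2mM, HEPES pH7.5 + 0.0001% Tween; 30 min RT. Then Amplex mix (PO/HRP/ThPP), 30 min RT dark, fluorescence. AOA 50uM used as positive control.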
# NPR1 antag: human Npr1 receptor antagonism | P16066 | HEK293 hNpr1 GloSensor cGMP, ANP-stimulated luminescence | Potency, µM (top dose mostly 46.3 µM), without a hit: top-dose activity change, negative = inhibition, hits mostly inhibitors | 76,000 tested, 1.6% active | AID 1347048; further: on the % scale 0 is the no-effect control and ±100 the full control effect; nearly all actives have a fitted effect of over 60% in size
#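 Compound pre-incubated 30 min at room temperature on GloSensor-loaded HEK293 cells stably carrying hNpr1 and the pGS-40F cGMP biosensor. Stimulation uses hNppA at 0.1 nM final; luminescence is taken at baseline and 20 min post-agonist.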
# NPR1 antag cnf: hNpr1 antagonism, confirmation assay; HEK293 hNpr1 cGMP GloSensor luminescence, ANP-stimulated; Potency, µM (doses to about 57.6 µM), inactives show at the top dose activity change, negative = inhibition, usual class: inhibitors; shares compounds with NPR1 antag; 1,400 tested, 76% active; further: nearly all actives have a fitted effect of over 70% in size
# NPR2 antag: antagonizes human Npr2, subtype selectivity check. HEK293 hNpr2 GloSensor cGMP luminescence, CNP-stimulated. Potency, µM (doses to about 57.6 µM), without a hit: at the highest dose activity change, negative = inhibition, hits mostly inhibitors. 1,400 tested, 67% active. shares compounds with NPR1 antag; further: nearly all actives have a fitted effect of over 70% in size
# FLuc counter: inhibits firefly luciferase, false Npr1 antagonist flag; shares compounds with NPR1 antag; purified FLuc enzyme, luminescence, Km substrate; Potency, µM (titrated, usually from 57.6 µM), for the others: top-dose activity change, negative = inhibition, hits mostly inhibitors; 1,400 tested, 0.7% active; active means well fitted inhibition curve with a large enough effect; inconclusive means small, poorly fitted or top-dose-only effect; further: series mostly up to about 58 µM; 0% is about no effect
# GloSensor cGMP: reduces cGMP signal in GloSensor control cells; shares compounds with NPR1 antag; 1,400 tested, 69% active; HEK293 GloSensor cGMP, SNP-stimulated, luminescence; Potency, µM (highest dose often 57.6 µM), for the others: top-dose activity change, negative = inhibition, usual class: inhibitors; AID 1347051; further: on the % scale 0 is the no-effect control and ±100 the full control effect; nearly all actives have a fitted effect of over 70% in size
# The depositor's hits bear a star; i = inactive; u = inconclusive; x = not tested or not shown; [ ] = remark or other dose. Only a selection was taken, and hits are over-represented in it overall. Unless noted, the call rests on the fitted dose curve. Potency means the concentration at half of the fitted maximal effect.
SMILES,GPT2 inh,NPR1 antag,NPR1 antag cnf,NPR2 antag,FLuc counter,GloSensor cGMP
C[S+](=O)([O-])CCn1ncc2cc(OCC3CCN(C(=O)OC4CCCC4)CC3)ccc21,0%,10µM*,11µM*,11µM*,-18%,9.7µM*
CNc1nccc(N2CCC(CC(=O)N(C)CCCc3c(C)nn(C)c3C)CC2)n1,1%,u,x,x,x,x
COc1cccc(-c2ccc(CN3C4CCC3CN(C(=O)c3ccncc3)C4)cc2)c1,-9%,x,12µM*,15µM*,-4%,14µM*
O=C(c1cc2ccccc2[nH]1)N1C[C@@H](CO)[C@H](c2ccccn2)C1,i,6%,x,x,x,x
COc1cc2c(CCNC(C)=O)c[nH]c2cc1Cl,4%,x,x,x,x,x
O=C(NCC1CCCO1)N1CCc2nc(-c3ccccc3)[nH]c2C1 (stereo not drawn),i,x,x,x,x,x
COc1ccc(CN2CC(COc3ccccc3)C3(C2)CN(c2ccccc2)C3)cc1O (stereo not drawn),4%[88.5 µM],-18%[70.6 µM],x,x,x,x
O=C(c1ccc(F)cc1)N1CCC(n2cc(-c3nc(-c4ccccc4)no3)nn2)CC1,i,u,u,u,-17%,24µM*
COCc1nncn1C1CCN(C(=O)Cc2ccccc2Cl)CC1,-4%,-1%,x,x,x,x
Cc1nc(N2CCC(C(=O)NCc3cccc(Cl)c3)CC2)cc(C(F)(F)F)n1,-11%,10µM*,19µM*,19µM*,7%,17µM*
CCCCCNC(=O)CC(c1cccc(OC)c1OC)c1c[nH]c2ccccc12 (stereo not drawn),i,-17%,x,x,x,x
O=C(CCc1ccccc1)N1CC(Oc2ccc(-c3noc(C4CC4)n3)cc2)C1,i,14µM*,15µM*,17µM*,2%,15µM*
Cc1cc(C)c(CN2CCC3(CCCN(C)C3=O)C2)c(-n2cccn2)c1 (stereo not drawn),i,1%,x,x,x,x
COc1ccc(NC(=O)c2cc3n(n2)CC(c2ccc(Br)cc2)OC3)cc1OC (stereo not drawn),i,u,u,-25%,-2%,u
CCOc1ccc(C(=O)N2CCN(c3cc(-c4ccc(Cl)cc4)[nH]n3)CC2)cc1,-4%,13µM*,22µM*,19µM*,-3%,15µM*
CCOc1cccc(CNC(=O)C2CCN(c3cc(C(F)(F)F)ncn3)CC2)c1,i,u,x,x,x,x
Cc1cc(C(=O)NC2CCCC2)c2c(C3CCNCC3)noc2n1,1%,x,x,x,x,x
CCOc1ccccc1CNC(=O)c1cc2n(n1)CC(c1ccc3c(c1)OCO3)OC2 (stereo not drawn),i,-13%,x,x,x,x
COc1ccccc1N1CCN(C(=O)Nc2n[nH]c(Cc3ccccc3)n2)CC1,5%,-17%,x,x,x,x
CCOc1ccccc1C(=O)N1CCc2[nH]nc(-c3ccc(F)c(F)c3)c2C1,u,u,u,u,2%,u
O=C(c1ccc(C(F)(F)F)cc1)N1CCCC(C(=O)N2CCC(c3nc4ccncc4[nH]3)CC2)C1 (stereo not drawn),i,x,x,x,x,x
O=C(NCC(F)(F)F)c1cc(-c2cccc(C(F)(F)F)c2)c2cccn2n1,i,x,x,x,x,x
O=C1NCc2ccccc2CC12CCN(Cc1cccc3ccccc13)C2 (stereo not drawn),i,x,x,x,x,x
CCOc1cc(=O)n2c(c1C(=O)Nc1cccc(SC)c1)CCCC2,i,-11%,x,x,x,x
O=C(CN1CCCc2nc(-c3ccncc3)ncc2C1=O)NCC1CC1,i,3%,x,x,x,x
SMILES,GPT2 inh,NPR1 antag,NPR1 antag cnf,NPR2 antag,FLuc counter,GloSensor cGMP
O=C(NCc1cccc(F)c1)c1nc2c(o1)CCN(Cc1ccc3[nH]ccc3c1)CC2,5%[88.5 µM],-5%[70.6 µM],x,x,x,x
COc1ccc(-c2nnc(C[C@@H]3C[C@@H](C(C)C)[C@H](CNc4ccccn4)C=C3C)o2)cc1,-14%[88.5 µM],16µM*,22µM*,28µM*,-1%[86.2 µM],22µM*
CC(=O)Oc1ccccc1C(=O)Nc1ccc2c(c1)CN(CCc1ccc(F)cc1)C(=O)C(C)O2 (stereo not drawn),i,16µM*,24µM*,24µM*,-7%,24µM*
COCCN1CCNc2cc(Nc3cccc(OC)c3)ncc2C1,4%[88.5 µM],5%[70.6 µM],x,x,x,x
CN(C)c1ccc2ncc(Nc3ccccc3-c3ccccc3)n2n1,i,-6%[70.6 µM],x,x,x,x
CC(C)S(=O)(=O)N1CCC2(CC1)CC(N(C)Cc1ccccc1)CCO2 (stereo not drawn),i,-17%,x,x,x,x
CC(=O)NC1(C)CN(Cc2ccc(-c3cccc(C(F)(F)F)c3)s2)C1,-12%[88.5 µM],u,x,x,x,x
CC(C)c1noc(C2CCCN(C(=O)c3ccoc3)CCC(=O)NCC2)n1 (stereo not drawn),u,3%,x,x,x,x
COc1ccc(NC(=O)NCC2CCCN(C(C)C)C2)cc1OC (stereo not drawn),i,9%,x,x,x,x
O=C(c1ccccc1)N1CCC2(CC1)C(=O)NN=C2c1cccnc1,i,0%,x,x,x,x
Cc1ccccc1CN1CC[C@@H]2OCC(=O)N(C(C)C)[C@H]2CC1,-11%[88.5 µM],7.9µM*,7.9µM*,13µM*,3%[86.2 µM],6.3µM*
COc1cccc(Nc2cc3c(cn2)CN(Cc2ccncc2)CCN3)c1,2%[88.5 µM],-25%[70.6 µM],x,x,x,x
Cc1csc(NC(=O)c2cnc3c(c2)N(C(=O)Cc2ccc(C(C)C)cc2)CCC3)n1,-2%[88.5 µM],22µM*,31µM*,35µM*,-13%[86.2 µM],28µM*
CN(Cc1ccc(F)cc1)c1ccc2ncc(Nc3ccncc3)n2n1,i,u,x,x,x,x
COc1ccc(O[C@H]2COCCN(C(=O)c3cc(C)oc3C(F)(F)F)C2)cc1,-12%[88.5 µM],4%[70.6 µM],x,x,x,x
Cc1cccc(-n2ncc3c2CCCC3NC(=O)CN2CCNC(=O)C2)c1C (stereo not drawn),4%,0%,x,x,x,x
COc1ccc(-c2cnc3[nH]cc(CC(=O)NC4CCOCC4)c3c2)cc1,-4%[88.5 µM],4%[70.6 µM],x,x,x,x
O=C1c2cc(N3CCOCC3)nc(-c3cccc(F)c3)c2CN1Cc1ccccc1,-13%[88.5 µM],u,28µM*,u,-1%[86.2 µM],u
